Experimental data as given in PubChem BioAssay (NCI).
Compounds without any hit were thinned out: in the full panel of roughly 79,000, 15% have a hit. The source made the active and inactive calls. No stated cut-off is given here; in the data, active means growth inhibition above about 70%; inactive means the rest.

Legend:
[1] = NCI Yeast Anticancer Drug Screen. Data for the wt2 strain (AID 169);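 further: 0% = growth of vehicle-treated yeast cultures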; conditions: S. cerevisiae wt2 strain growth inhibition, hits give high values
Outline: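 Treated yeast vs. vehicle-treated yeast: growth inhibition determined.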

[2] = NCI Yeast Anticancer Drug Screen. Data for the mlh1 strain (AID 171);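 further: 0% = growth of vehicle-treated control cultures of the same strain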; conditions: S. cerevisiae mlh1 strain growth inhibition, hits give high values
Outline: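 A yeast strain with a defined genetic lesion serves as the test organism. Cultures receive compound or vehicle, and growth is measured.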

[3] = NCI Yeast Anticancer Drug Screen. Data for the sgs1 strain (AID 173);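 further: 0% = growth of vehicle-only control cultures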; conditions: S. cerevisiae sgs1 mutant, hits give high values
Outline: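 A genetically defined yeast mutant is incubated with the test compound, and its growth is compared to that of the same strain given vehicle.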

[4] = NCI Yeast Anticancer Drug Screen. Data for the mlh1 rad18 strain (AID 175); conditions: S. cerevisiae mlh1 rad18 strain growth inhibition, hits give high values
Outline: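 Steps: expose repair-defective yeast to compound; measure growth; express inhibition against vehicle-treated controls.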

[5] = NCI Yeast Anticancer Drug Screen. Data for the rad18 strain (AID 177); conditions: S. cerevisiae rad18 mutant growth inhibition, hits give high values
Outline: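 Measured value is growth inhibition of a yeast strain bearing a DNA repair alteration, referenced to vehicle-treated cells.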

[6] = NCI Yeast Anticancer Drug Screen. Data for the rad52 strain (AID 147);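 further: 0% = growth of vehicle-treated control cultures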; conditions: S. cerevisiae rad52 mutant growth inhibition, hits give high values
Outline: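 Here a repair-compromised yeast strain receives each compound; its growth is then quantified and normalised to vehicle-only controls.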

[7] = NCI Yeast Anticancer Drug Screen. Data for the wt1 strain (AID 149);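 further: 0% = growth of vehicle-treated wt1 cultures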; conditions: S. cerevisiae wt1 strain (SPY 50644) growth inhibition, hits give high values
Outline: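 Readout: yeast growth inhibition, normalised to vehicle controls, in the wt1 strain exposed to test compounds.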

[8] = NCI Yeast Anticancer Drug Screen. Data for the rad50EPP+ strain (AID 151);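 further: 0% = growth of vehicle-treated control cultures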; conditions: S. cerevisiae rad50 mutant strain, hits give high values
Outline: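 Read-out is yeast growth inhibition relative to vehicle; cells used were the rad50EPP+ strain.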

[9] = NCI Yeast Anticancer Drug Screen. Data for the mgt1 strain (AID 153); conditions: S. cerevisiae mgt1 mutant growth inhibition, hits give high values
Outline: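 Measured: inhibition of mgt1 yeast growth by compound, normalized to vehicle-treated cultures.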

[10] = NCI Yeast Anticancer Drug Screen. Data for the rad50 strain (AID 155);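 further: 0% = growth of vehicle-only cultures of the same strain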; conditions: S. cerevisiae rad50 strain growth inhibition, hits give high values
Outline: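 Compounds were tested on a yeast strain with an engineered DNA damage repair alteration; the reported value is growth inhibition normalised to vehicle treatment.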

[11] = NCI Yeast Anticancer Drug Screen. Data for the mec2-1 strain (AID 157); conditions: S. cerevisiae mec2-1 strain, hits give high values
Outline: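 Using mec2-1 yeast: add compound, measure growth, express inhibition versus vehicle-treated cultures.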

[12] = NCI Yeast Anticancer Drug Screen. Data for the rad14 strain (AID 159);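 further: 0% = growth of vehicle-treated control cultures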; conditions: S. cerevisiae rad14 strain growth inhibition, hits give high values
Outline: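 Compound-treated yeast with a defined DNA-repair lesion; growth inhibition normalised to vehicle-treated cultures.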

[13] = NCI Yeast Anticancer Drug Screen. Data for the sgs1 mgt1 strain (AID 161);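 further: 0% = growth of cultures given vehicle only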; conditions: S. cerevisiae sgs1 mgt1 strain, hits give high values
Outline: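 Growth of a repair-deficient yeast mutant was monitored after compound treatment and expressed as inhibition relative to vehicle-treated cultures.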

[14] = NCI Yeast Anticancer Drug Screen. Data for the CLN2oe strain (AID 163);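 further: 0% = growth of vehicle-only control cultures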; conditions: S. cerevisiae CLN2oe strain, hits give high values
Outline: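 Whole-cell yeast growth assay. A strain engineered for altered cell-cycle control received compound, and inhibition relative to vehicle-treated cultures was recorded.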

[15] = NCI Yeast Anticancer Drug Screen. Data for the cln2 rad14 strain (AID 165);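 further: 0% = growth equal to vehicle treated cultures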; conditions: S. cerevisiae cln2 rad14 strain, hits give high values
Outline: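 Yeast strain cln2 rad14, bearing defects in cell cycle control and DNA repair, serves as the test system; values reflect growth inhibition compared with vehicle.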

[16] = NCI Yeast Anticancer Drug Screen. Data for the bub3 strain (AID 167); conditions: S. cerevisiae bub3 mutant strain, hits give high values
Outline: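 Growth of a checkpoint-deficient yeast mutant is measured after compound exposure. Values represent inhibition relative to vehicle.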

[17] = at 5.0 µM (retest, dose inferred, filed as 0.5)
[18] = at 50.0 µM (retest, dose inferred, filed as 5.0)

Measured: growth inhibition

CNCC(C)CNC
inactive: [1]; at 1.2 µM -30% | [1]; at 3.7 µM -30% | [1]; at 11.0 µM -28% | [1]; at 33.0 µM -37% | [1]; at 100.0 µM -41% | [2]; at 1.2 µM 12% | [2]; at 3.7 µM 8% | [2]; at 11.0 µM 5% | [2]; at 33.0 µM 6% | [2]; at 100.0 µM -30% | [3]; at 1.2 µM -28% | [3]; at 3.7 µM -6% | [3]; at 11.0 µM -22% | [3]; at 33.0 µM -23% | [3]; at 100.0 µM -22% | [4]; [17] -6% | [5]; at 1.2 µM -16% | [5]; at 3.7 µM -25% | [5]; at 11.0 µM -21% | [5]; at 33.0 µM -21% | [5]; at 100.0 µM -31%
active: [4]; [18] 84% | [4]; at 50.0 µM 71.8%

COc1ccc2nc3cccc([N+](=O)[O-])c3c(NCCCCCC(=O)O)c2c1
inactive: [7]; at 1.2 µM 2% | [7]; at 3.7 µM 29% | [8]; at 1.2 µM 38% | [9]; at 1.2 µM 0% | [9]; at 3.7 µM 26% | [11]; at 1.2 µM 63% | [14]; at 1.2 µM 2% | [14]; at 3.7 µM 50% | [16]; at 1.2 µM -11% | [16]; at 3.7 µM 34% | [16]; [17] 2% | [1]; at 1.2 µM 6% | [1]; at 3.7 µM 42% | [2]; at 1.2 µM 23% | [2]; at 3.7 µM 63%
active: [6]; at 1.2 µM 87% | [6]; at 3.7 µM 96% | [6]; at 11.0 µM 97% | [6]; at 33.0 µM 98% | [6]; at 100.0 µM 98% | [7]; at 11.0 µM 93% | [7]; at 33.0 µM 98% | [7]; at 100.0 µM 98% | [8]; at 3.7 µM 81% | [8]; at 11.0 µM 95% | [8]; at 33.0 µM 97% | [8]; at 100.0 µM 98% | [9]; at 11.0 µM 91% | [9]; at 33.0 µM 97% | [9]; at 100.0 µM 99% | [10]; at 1.2 µM 84% | [10]; at 3.7 µM 94% | [10]; [17] 97% | [10]; at 11.0 µM 96% | [10]; at 33.0 µM 97% | [10]; [18] 98% | [10]; at 50.0 µM 87% | [10]; at 100.0 µM 97% | [11]; at 3.7 µM 96% | [11]; [17] 96% | [11]; at 11.0 µM 97% | [11]; at 33.0 µM 98% | [11]; [18] 99% | [11]; at 50.0 µM 91% | [11]; at 100.0 µM 99% | [12]; at 1.2 µM 96% | [12]; at 3.7 µM 99% | [12]; at 11.0 µM 99% | [12]; at 33.0 µM 99% | [12]; at 100.0 µM 99% | [13]; [17] 95% | [13]; [18] 99% | [13]; at 50.0 µM 82.7% | [14]; at 11.0 µM 91% | [14]; at 33.0 µM 97% | [14]; at 100.0 µM 98% | [15]; [17] 99% | [15]; [18] 99% | [15]; at 50.0 µM 88.8% | [16]; at 11.0 µM 96% | [16]; at 33.0 µM 97% | [16]; [18] 99% | [16]; at 50.0 µM 87.2% | [16]; at 100.0 µM 99% | [1]; at 11.0 µM 94% | [1]; at 33.0 µM 97% | [1]; at 100.0 µM 99% | [2]; at 11.0 µM 94% | [2]; at 33.0 µM 97% | [2]; at 100.0 µM 98% | [3]; at 1.2 µM 90% | [3]; at 3.7 µM 93% | [3]; at 11.0 µM 98% | [3]; at 33.0 µM 98% | [3]; at 100.0 µM 98% | [4]; [17] 97% | [4]; [18] 98% | [4]; at 50.0 µM 82.6% | [5]; at 1.2 µM 96% | [5]; at 3.7 µM 96% | [5]; at 11.0 µM 96% | [5]; at 33.0 µM 97% | [5]; at 100.0 µM 98%

CCOC(=O)/C(=C/c1cccc(Cl)c1)N(CC)CC
active: [6]; at 100.0 µM 96% | [7]; at 100.0 µM 96% | [9]; at 100.0 µM 93% | [10]; [18] 75% | [10]; at 50.0 µM 77.4% | [10]; at 100.0 µM 95% | [11]; [18] 86% | [11]; at 50.0 µM 78.5% | [11]; at 100.0 µM 95% | [12]; at 100.0 µM 93% | [13]; [18] 90% | [13]; at 50.0 µM 83% | [14]; at 100.0 µM 96% | [15]; [18] 94% | [15]; at 50.0 µM 87.5% | [16]; [18] 90% | [16]; at 50.0 µM 83.5% | [16]; at 100.0 µM 96% | [1]; at 100.0 µM 97% | [2]; at 100.0 µM 91% | [3]; at 100.0 µM 96% | [4]; [18] 83% | [4]; at 50.0 µM 78.2% | [5]; at 100.0 µM 95%
inactive: [6]; at 1.2 µM 10% | [6]; at 3.7 µM 13% | [6]; at 11.0 µM 12% | [6]; at 33.0 µM 49% | [7]; at 1.2 µM 8% | [7]; at 3.7 µM 13% | [7]; at 11.0 µM 22% | [7]; at 33.0 µM 43% | [8]; at 1.2 µM 37% | [8]; at 3.7 µM 29% | [8]; at 11.0 µM 34% | [8]; at 33.0 µM 45% | [8]; at 100.0 µM 57% | [9]; at 1.2 µM 8% | [9]; at 3.7 µM 9% | [9]; at 11.0 µM 27% | [9]; at 33.0 µM 51% | [10]; at 1.2 µM -1% | [10]; at 3.7 µM 5% | [10]; [17] 17% | [10]; at 11.0 µM 6% | [10]; at 33.0 µM 39% | [11]; at 1.2 µM 6% | [11]; at 3.7 µM 2% | [11]; [17] -22% | [11]; at 11.0 µM 7% | [11]; at 33.0 µM 46% | [12]; at 1.2 µM -12% | [12]; at 3.7 µM 10% | [12]; at 11.0 µM 12% | [12]; at 33.0 µM 46% | [13]; [17] 10% | [14]; at 1.2 µM 8% | [14]; at 3.7 µM -9% | [14]; at 11.0 µM 20% | [14]; at 33.0 µM 45% | [15]; [17] 43% | [16]; at 1.2 µM 30% | [16]; at 3.7 µM 18% | [16]; [17] 17% | [16]; at 11.0 µM 24% | [16]; at 33.0 µM 55% | [1]; at 1.2 µM 5% | [1]; at 3.7 µM 11% | [1]; at 11.0 µM 13% | [1]; at 33.0 µM 40% | [2]; at 1.2 µM 18% | [2]; at 3.7 µM 13% | [2]; at 11.0 µM 7% | [2]; at 33.0 µM 48% | [3]; at 1.2 µM 26% | [3]; at 3.7 µM 30% | [3]; at 11.0 µM 41% | [3]; at 33.0 µM 62% | [4]; [17] -9% | [5]; at 1.2 µM 13% | [5]; at 3.7 µM 14% | [5]; at 11.0 µM 17% | [5]; at 33.0 µM 35%
